TRHR agonist – activates the human TRH receptor. 0.18% of 360,000 active. activation, % at 2 µM. TRHR cells, calcium flux fluo-8, FDSS agonist mode. P34981. AID 493084
Target sequence (P34981 whole entry, looked up): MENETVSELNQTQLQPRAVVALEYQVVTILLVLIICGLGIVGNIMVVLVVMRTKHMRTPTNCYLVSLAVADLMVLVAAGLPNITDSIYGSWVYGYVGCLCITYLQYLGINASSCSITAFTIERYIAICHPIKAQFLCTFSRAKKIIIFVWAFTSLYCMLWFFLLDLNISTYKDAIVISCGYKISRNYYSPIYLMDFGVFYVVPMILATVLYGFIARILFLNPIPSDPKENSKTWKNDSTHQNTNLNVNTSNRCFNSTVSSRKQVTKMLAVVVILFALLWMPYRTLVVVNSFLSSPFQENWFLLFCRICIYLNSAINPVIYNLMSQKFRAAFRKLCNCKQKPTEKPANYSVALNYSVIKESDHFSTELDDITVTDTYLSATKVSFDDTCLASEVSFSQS
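TRHR-expressing cells loaded with fluo-8 calcium dye; 23 nL library compound pin-transferred, kinetic FDSS fluorescence (Ex 480/Em 530) recorded about 180 s for agonist-induced calcium release, before a 10 nM TRH EC20 addition for potentiator mode.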
D1 agonist – human D1 receptor agonism | HEK293 T-REx D1 cells, calcium flux, agonist mode | activation, % at 2 µM | AID 504660 | 1% of 360,000 active | P21728
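Inducible HEK293 T-REx D1 cells, force-coupled to calcium signalling, were plated at 4000 cells/well with tetracycline and held overnight at 30 C. After no-wash calcium dye loading, compound-evoked calcium rise over 180 s flagged agonists.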
D1 PAM – enhances dopamine response at the human D1 receptor. AID 504651. 0.036% of 360,000 active. HEK293 TREx D1 cells, calcium flux, dopamine EC20 potentiation. potentiation, % at 10 µM; in the data active = potentiation above about 30%
TRHR enhancer – TRH receptor (human) allosteric enhancement. P34981. TRHR cells, fluo-8 calcium fluorescence, EC20 TRH enhancement. enhancement, % at 2 µM. 0.66% of 360,000 active; in the data active = enhancement above about 30%
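Enhancer read-out: after compound pinning and an initial kinetic agonist-mode read, an EC20 of TRH (10 nM final) was injected and fluo-8 calcium signal (Ex 480/Em 530) followed at 1 s/cycle for 100 cycles in TRHR-expressing cells.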
LDHA block – inhibitors of human lactate dehydrogenase A; activity change, % (values are at about 110 or 230 µM); P00338; purified LDHA, NADH/diaphorase-resazurin fluorescence; active compounds read low; 0.15% of 480,000 active; in the data active = activity change below about -30%
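Remaining NADH was detected by diaphorase (0.133 mg/mL) converting 37 µM resazurin to fluorescent resorufin, read at 0 and 20 minutes. The preceding 5-minute room-temperature reaction used 2 nM LDHA, 0.2 mM sodium pyruvate and 0.06 mM NADH at pH 7.4.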
D1 antagonist – antagonists of human D1 dopamine receptor; 3.2% of 360,000 active; P21728; HEK293 TREx D1 cells, calcium flux, dopamine EC80; active compounds read low; activity change, negative = inhibition, % at 10 µM; in the data active = activity change below about -30%
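Inducible Hek293 Trex D1 cells (tetracycline, overnight, 30 C). Calcium dye 30–90 min RT. Antagonist mode: EC80 dopamine added after 180 s compound read.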
A number is an active result; 0 = inactive; ? = inconclusive; - = no result shown. An excerpt weighted towards active compounds, which were near 3.6% of everything screened. Rule as the data show it, unless noted: active = activation above about 30%; inactive = the rest.

SMILES	TRHR agonist	D1 agonist	D1 PAM	TRHR enhancer	LDHA block	D1 antagonist
CCC1=NN2C(=N)/C(=C/c3cc(C)n(Cc4ccccc4)c3C)C(=O)N=C2S1	0	66	0	0	0	-51
COc1cccc(N2CCN(C(=O)c3cnn(-c4ccccc4Cl)c3C3CCN(C(=O)OC(C)(C)C)CC3)CC2)c1	0	0	0	0	0	-49
COc1ccc(CN2CCN(Cc3c[nH]c4ccccc34)CC2)cc1	0	0	0	0	-34	0
COc1ccc(NC(=O)C2=CC(c3ccc(C)cc3)=NS(=O)(=O)N2C)cc1	0	0	0	0	0	-33
O=C(NCC1(N2CCOCC2)CCCCC1)c1cccc(S(=O)(=O)Nc2ccc(F)cc2)c1	0	0	0	0	0	0
CC1CCCN(CCOCCOc2ccc(Br)cc2Cl)C1 (stereo unspecified)	0	0	0	0	?	-32
CCC(NC(=S)NCc1ccc(F)cc1)c1ccc(C)cc1 (stereo unspecified)	0	59.8	0	0	0	0
CCCOc1ccccc1OCC(=O)Nc1ccc2oc(C)nc2c1	-	-	-	-	0	-
C#CCOCCOCCOCCNc1nc(N2CCN(C(=O)CCCCCCCCCCNC(=O)[C@@H](CCC(=O)O)n3cc(CCCCCN)nn3)CC2)nc(N2CCN(C(=O)CCCCCCCCCCNC(=O)[C@@H](CCC(=O)O)n3cc(CCCCCN)nn3)CC2)n1	0	0	0	0	0	-32.3
O=C(CSc1nnc2ccc(-c3ccc(F)cc3)nn12)N1CCCC1	0	0	0	0	0	-32
CC(C)(C)c1ccc(NC(=O)CCC(=O)O)cc1	-	-	-	-	0	-
Oc1[nH]c2ccccc2c1N=Nc1ccc(F)cc1	0	0	0	0	0	0
C/C(=N\NC(=O)c1c(C)nc2ccccn12)c1ccc(O)cc1O	0	0	0	40	0	0
CSC1=NC2C(N1)N(C)C(=O)N2C (stereo unspecified)	0	0	0	38.6	0	0
CCOC(=O)c1c(NC(=O)CSc2nnc(Cc3ccccc3)o2)sc(C(C)=O)c1C	0	0	0	0	0	-35.7
Cc1cc(C(=O)CSc2nnc(COc3ccccc3Cl)n2C)c(C)n1CC(F)(F)F	-	-	-	-	0	-
c1ccc(N2CCN(c3c4c(nc5ncnn35)CCC4)CC2)cc1	0	0	0	0	0	0
COc1ccc(-n2cc(CNCCCN3CCCC3=O)c(-c3ccccc3Cl)n2)cc1	0	0	0	0	0	0
C=CCn1c(SCC(=O)NC2CCCCC2)nnc1-c1ccccn1	0	0	0	0	0	-32
Cc1ccc(C(=O)Nc2ccc(S(=O)(=O)O)c3cc(S(=O)(=O)O)cc(S(=O)(=O)O)c23)cc1NC(=O)c1cccc(NC(=O)Nc2cccc(C(=O)Nc3cc(C(=O)Nc4ccc(S(=O)(=O)O)c5cc(S(=O)(=O)O)cc(S(=O)(=O)O)c45)ccc3C)c2)c1	-	-	-	-	-94	-
CCOC(=O)N[C@H](Cc1c[nH]c2ccccc12)C(=O)Nc1cccc(Cl)c1	0	0	0	0	0	-40.7
COc1ccnc(N2CCN(c3ccc(Cl)cc3)CC2)c1C#N	0	0	0	0	0	-30.6
c1ccc(N2CCN(c3nc(N4CCOCC4)c4nccnc4n3)CC2)cc1	-	-	-	-	0	-
Oc1ccc(/C=N/Nc2nn3cnnc3c3ccccc23)cc1	0	0	0	0	0	-51
CCOc1ccc(NS(=O)(=O)c2ccc(C(=O)NCC3(N4CCCCC4)CCCCC3)cc2)cc1	0	31	0	0	0	0
SMILES	TRHR agonist	D1 agonist	D1 PAM	TRHR enhancer	LDHA block	D1 antagonist
O=C(COc1cccc(Cl)c1Cl)c1ccc2ccccc2c1	-	-	-	-	0	-
Cc1nn(C)c(Oc2ccc(Cl)cc2)c1C(=O)O	0	0	0	0	0	-33
Brc1ccc(-c2csc(NC3CC3)n2)cc1	-	-	-	-	0	-
COC(=O)c1ccc(OCCOc2ccccc2)cc1	0	0	0	0	0	0
Cc1c(NC(=O)c2c(NC(=O)CNC3CC3)sc3c2CCCC3)c(=O)n(-c2ccccc2)n1C	0	0	0	0	-89	0
CC(C)(C)CNC(=O)c1ccc2c(c1)S(=O)(=O)c1cc(Cl)ccc1C2=O	0	0	0	0	0	-32.5
CCCCNC(=S)NN=C1CCCCCC1	-	-	-	-	0	-
CCCCC(=O)N1CCN(c2nc3c(OC)ccc(C)c3s2)CC1	-	-	-	-	0	-
COC(=O)CSc1ncnc2c1cnn2Cc1ccccc1	0	42	0	0	0	0
c1ccc(-c2cnc(SCCN3CCOCC3)n2CC2CCCO2)cc1 (stereo unspecified)	0	0	0	0	-32	0
O=C(NCCCN1CCCC1=O)C(=O)Nc1cccc(F)c1	0	0	0	0	0	-44
O=C(NC1CCCCC1)N(Cc1nc2ccccc2c(=O)[nH]1)C1CCCCC1	0	0	0	0	0	0
O=[N+]([O-])c1ccc(N/N=C/c2ccc(Br)cc2)cc1	-	-	-	-	0	-
Cc1cccc(N2CCN(C(=O)Cn3c(=O)c4cccn4c4ccc(F)cc43)CC2C)c1 (stereo unspecified)	0	0	0	0	0	0
CCC(=O)N1CCc2cc(S(=O)(=O)NCCC(=O)Nc3ccc(OC)cc3)ccc21	0	0	0	0	0	0
CCNc1nc(SCC(N)=O)nc2sc3c(c12)CCN(C)C3	0	33	0	0	0	0
CN1CCc2c(sc(NC(=O)CSc3ccc(F)cc3)c2-c2nc3ccccc3s2)C1	102	399	0	0	0	0
O=C(Nc1ccccc1)N1CCN(c2cccc(C(F)(F)F)c2)CC1	0	0	0	0	0	-34
CCN1CCN(c2ccc(NC(=O)c3cccc(F)c3)cc2Cl)CC1	0	0	0	0	0	-36
CCN1C2=C(C(=O)CC(C)(C)C2)C(c2ccc(O)cc2)C2=C1CC(C)(C)CC2=O	-	-	-	-	0	-
Cc1cc(C(=O)COC(=O)c2cccs2)c(C)n1Cc1ccco1	-	-	-	-	-33	-
COc1cc(C(=O)Nc2cccc3cccnc23)ccc1C	-	-	-	-	0	-
Cc1cccc(-c2cc(C(=O)O)c3cccc(Cl)c3n2)c1	-	-	-	-	0	-
CN(C)/C=C1\SC(=S)N(c2ccc(Br)cc2)C1=O	0	41.1	0	0	0	0
O=C(NC1CCCCC1)c1ccc2c3c(cccc13)CC2	-	-	-	-	0	-
O=C(NNc1ccc(F)cc1F)c1c(F)cccc1Cl	0	0	0	0	0	0
